Measured values reported in PubChem BioAssay AID1159580 (chemical genetic matrix, 2015).
Hit rate of the full screen: of about 5,500 compounds, about 2,000 (36%) were called active. Inconclusive results (about 18%) are left out. No stated cut-off is given here; in the data, active means normalized growth mostly below about 0.91 (no sharp cut-off); inconclusive means no clear call, values can overlap the other calls; inactive means mostly above about 0.92. The list shows a part of the results.

Assay: chemical genetic growth profiling, strain panel (AID 1159580);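 further: tested at 20 µM; growth read once vehicle control cultures reached saturation at 30 °C; 1 = growth at the plate median or of vehicle wells; lower values mean less growth of the strain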
Details: growth OD

Measured: normalized growth

O=C(O)c1c2ccccc2cc2ccccc12
inactive: S. cerevisiae deletion strains, locus YJR043C, strain POL32, hits give low values 1.04 | S. cerevisiae deletion strains, locus YJR075W, strain HOC1, hits give low values 1.01 | S. cerevisiae deletion strains, locus YKL009W, strain mrt4, hits give low values 0.989 | S. cerevisiae deletion strains, locus YKL068W, hits give low values 0.971 | S. cerevisiae deletion strains, locus YKL085W, strain MDH1 (second series), hits give low values 0.958 | S. cerevisiae deletion strains, locus YKL085W, strain MDH1, hits give low values 0.958 | S. cerevisiae deletion strains, locus YKL160W, strain elf1, hits give low values 0.991 | S. cerevisiae deletion strains, locus YKL190W, strain CNB1, hits give low values 1.02 | S. cerevisiae deletion strains, locus YKR001C, strain vps1, hits give low values 0.981 | S. cerevisiae deletion strains, locus YKR026C, strain gcn3, hits give low values 1 | S. cerevisiae deletion strains, locus YKR091W, strain srl3, hits give low values 0.986 | S. cerevisiae deletion strains, locus YLL001W, strain dnm1, hits give low values 1 | S. cerevisiae deletion strains, locus YLL026W, hits give low values 0.996 | S. cerevisiae deletion strains, locus YLL041C, strain sdh2, hits give low values 0.992 | S. cerevisiae deletion strains, locus YLR027C, strain aat2, hits give low values 0.999 | S. cerevisiae deletion strains, locus YLR039C, strain RIC1, hits give low values 1.04 | S. cerevisiae deletion strains, locus YLR058C, strain SHM2, hits give low values 1.02 | S. cerevisiae deletion strains, locus YLR102C, strain apc9, hits give low values 0.983 | S. cerevisiae deletion strains, locus YLR221C, strain rsa3, hits give low values 0.973 | S. cerevisiae deletion strains, locus YLR258W, strain gsy2, hits give low values 0.992 | S. cerevisiae deletion strains, locus YLR262C, strain YPT6 (second series), hits give low values 0.976 | S. cerevisiae deletion strains, locus YLR262C, strain YPT6, hits give low values 1.03 | S. cerevisiae deletion strains, locus YLR268W, strain sec22, hits give low values 0.986 | S. cerevisiae deletion strains, locus YLR320W, strain mms22, hits give low values 1 | S. cerevisiae deletion strains, locus YLR330W, strain CHS5, hits give low values 1.02 | S. cerevisiae deletion strains, locus YLR342W, strain FKS1 (second series), hits give low values 0.971 | S. cerevisiae deletion strains, locus YLR342W, strain FKS1, hits give low values 1 | S. cerevisiae deletion strains, locus YLR357W, strain rsc2, hits give low values 1.06 | S. cerevisiae deletion strains, locus YLR370C, strain arc18, hits give low values 0.998 | S. cerevisiae deletion strains, locus YLR371W, strain rom2, hits give low values 0.992 | S. cerevisiae deletion strains, locus YLR384C, strain iki3, hits give low values 0.992 | S. cerevisiae deletion strains, locus YLR418C, strain cdc73, hits give low values 0.96 | S. cerevisiae deletion strains, locus YML016C, strain PPZ1, hits give low values 1.01 | S. cerevisiae deletion strains, locus YML032C, strain rad52, hits give low values 0.954 | S. cerevisiae deletion strains, locus YML120C, strain ndi1, hits give low values 0.965 | S. cerevisiae deletion strains, locus YML124C, strain tub3, hits give low values 0.985 | S. cerevisiae deletion strains, locus YMR058W, strain fet3, hits give low values 1.01 | S. cerevisiae deletion strains, locus YMR078C, strain ctf18, hits give low values 0.974 | S. cerevisiae deletion strains, locus YMR125W, strain sto1, hits give low values 1.03 | S. cerevisiae deletion strains, locus YMR129W, hits give low values 0.987 | S. cerevisiae deletion strains, locus YMR205C, strain PFK2, hits give low values 1.01 | S. cerevisiae deletion strains, locus YMR223W, strain ubp8, hits give low values 0.962 | S. cerevisiae deletion strains, locus YMR231W, strain pep5, hits give low values 0.979 | S. cerevisiae deletion strains, locus YMR263W, strain SAP30, hits give low values 1.02 | S. cerevisiae deletion strains, locus YMR307W, strain GAS1, hits give low values 1.13 | S. cerevisiae deletion strains, locus YNL067W, strain RPL9B, hits give low values 1.02 | S. cerevisiae deletion strains, locus YNL071W, strain lat1, hits give low values 0.948 | S. cerevisiae deletion strains, locus YNL128W, strain TEP1, hits give low values 1.02 | S. cerevisiae deletion strains, locus YNL153C, strain GIM3, hits give low values 1.02 | S. cerevisiae deletion strains, locus YNL209W, strain ssb2, hits give low values 1 | S. cerevisiae deletion strains, locus YNL233W, strain BNI4, hits give low values 1.02 | S. cerevisiae deletion strains, locus YNL248C, strain rpa49, hits give low values 0.993 | S. cerevisiae deletion strains, locus YNL250W, strain rad50, hits give low values 0.965 | S. cerevisiae deletion strains, locus YNL271C, strain bni1, hits give low values 0.949 | S. cerevisiae deletion strains, locus YNL298W, strain CLA4, hits give low values 0.948 | S. cerevisiae deletion strains, locus YNL307C, strain MCK1, hits give low values 0.969 | S. cerevisiae deletion strains, locus YNL322C, strain KRE1 (second series), hits give low values 0.998 | S. cerevisiae deletion strains, locus YNL322C, strain KRE1, hits give low values 1.02 | S. cerevisiae deletion strains, locus YNR049C, strain mso1, hits give low values 1.01 | S. cerevisiae deletion strains, locus YNR052C, strain pop2, hits give low values 0.982 | S. cerevisiae deletion strains, locus YOL006C, strain TOP1, hits give low values 0.989 | S. cerevisiae deletion strains, locus YOL012C, strain htz1 0.952 | S. cerevisiae deletion strains, locus YOL147C, strain pex11, hits give low values 0.986 | S. cerevisiae deletion strains, locus YOR001W, strain rrp6, hits give low values 0.957 | S. cerevisiae deletion strains, locus YOR061W, strain CKA2, hits give low values 1.01 | S. cerevisiae deletion strains, locus YOR069W, strain VPS5, hits give low values 1.01 | S. cerevisiae deletion strains, locus YOR070C, strain gyp1, hits give low values 0.999 | S. cerevisiae deletion strains, locus YOR080W, strain dia2, hits give low values 1.01 | S. cerevisiae deletion strains, locus YOR083W, strain WHI5, hits give low values 0.915 | S. cerevisiae deletion strains, locus YOR106W, strain vam3, hits give low values 0.95 | S. cerevisiae deletion strains, locus YOR136W, strain idh2, hits give low values 0.978 | S. cerevisiae deletion strains, locus YOR144C, strain elg1, hits give low values 0.987 | S. cerevisiae deletion strains, locus YOR184W, strain ser1, hits give low values 0.965 | S. cerevisiae deletion strains, locus YOR265W, strain rbl2, hits give low values 0.996 | S. cerevisiae deletion strains, locus YOR270C, strain vph1, hits give low values 0.973 | S. cerevisiae deletion strains, locus YOR290C, strain snf2, hits give low values 0.999 | S. cerevisiae deletion strains, locus YOR316C, strain cot1, hits give low values 0.983 | S. cerevisiae deletion strains, locus YPL051W, strain arl3, hits give low values 0.982 | S. cerevisiae deletion strains, locus YPL055C, strain LGE1, hits give low values 1.03 | S. cerevisiae deletion strains, locus YPL078C, strain atp4, hits give low values 1 | S. cerevisiae deletion strains, locus YPL106C, strain sse1, hits give low values 0.947 | S. cerevisiae deletion strains, locus YPL240C, strain hsp82, hits give low values 0.994 | S. cerevisiae deletion strains, locus YPL241C, strain CIN2, hits give low values 0.982 | S. cerevisiae deletion strains, locus YPR119W, strain clb2, hits give low values 0.979 | S. cerevisiae deletion strains, locus YPR141C, strain kar3, hits give low values 0.948 | S. cerevisiae deletion strains, locus YPR163C, strain tif3, hits give low values 0.984 | S. cerevisiae deletion strains, locus YPR167C, strain met16, hits give low values 0.987 | S. cerevisiae deletion strains, strain wtn01, hits give low values 0.987 | S. cerevisiae strains, strain wild type, hits give low values 1.01
